Results filed as inconclusive are left out. The source made the active and inactive calls. The calls were made as follows: active = hit-call score of the fitted dose curve at least 0.9, where 1 is the maximum; inconclusive = response in the unintended direction; inactive = score below 0.9.
Experiments:
[1] = TOX21_p53_BLA_p2_viability: Viability Assessment in the Tox21 HCT-116 p53 Agonism Beta-lactamase Assay, Phase 2 (AID 2283591);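 also: compound exposure lasted 16 h at 37 °C; actives lower the ATP signal meaning cytotoxicity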
Procedure, shortened: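 HCT-116 p53-bla cells (4000/well) rested 5 h at 37C, then received compounds in DMSO (217-fold dilution) for 16 h at 37C, 5% CO2. After the CCF4 read, CellTiter-Glo was added; ATP luminescence was read after 30 min at room temperature.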

[2] = biological target: Cellular tumor antigen p53 (Homo sapiens) (UniProt P04637); test: TOX21_p53_BLA_p2_ratio: Tox21 HCT-116 p53 Agonism Beta-lactamase Assay, Ratio, Phase 2 (AID 2283592)
Chain of Cellular tumor antigen p53 (Homo sapiens) (P04637 whole entry, looked up): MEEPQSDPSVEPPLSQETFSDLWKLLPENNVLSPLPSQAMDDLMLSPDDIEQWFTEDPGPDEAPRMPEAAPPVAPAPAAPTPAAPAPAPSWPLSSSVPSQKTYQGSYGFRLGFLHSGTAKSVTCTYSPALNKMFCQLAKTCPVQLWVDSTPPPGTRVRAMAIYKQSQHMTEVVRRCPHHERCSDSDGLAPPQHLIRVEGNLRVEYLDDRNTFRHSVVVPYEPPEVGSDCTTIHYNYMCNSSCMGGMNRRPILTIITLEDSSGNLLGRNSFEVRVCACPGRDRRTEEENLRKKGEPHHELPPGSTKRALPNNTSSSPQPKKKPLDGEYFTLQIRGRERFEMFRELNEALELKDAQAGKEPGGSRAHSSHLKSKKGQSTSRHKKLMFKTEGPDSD
Procedure, shortened: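 DMSO-normalized, positive-direction endpoint derived from the 460 nm/530 nm FRET ratio in HCT116 p53 beta-lactamase reporter cells exposed 16 h at 37C and loaded with CCF4-AM for 2 h.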

[3] = TOX21_p53_BLA_p3_viability: Viability Assessment in the Tox21 HCT-116 p53 Agonism Beta-lactamase Assay, Phase 3 (AID 2283593);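 also: cells exposed to compound for 16 h before reading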
Procedure, shortened: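 HCT-116 cells (4000/well) rested 5 h at 37C, then got DMSO compounds by pin tool (217-fold dilution) for 16 h at 37C, 5% CO2. After the bla read, CellTiter-Glo was added and luminescence read at 30 min, room temperature.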

[4] = biological target: Cellular tumor antigen p53 (Homo sapiens) (UniProt P04637); test: TOX21_p53_BLA_p3_ratio: Tox21 HCT-116 p53 Agonism Beta-lactamase Assay, Ratio, Phase 3 (AID 2283596)
Procedure, shortened: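 Cells were seeded at 4000/well, rested 5 h at 37C, then dosed with DMSO compound solutions (217-fold dilution) for 16 h. CCF4-AM substrate was loaded for 2 h at room temperature, and the 460/530 nm emission ratio was fitted for gain of signal versus DMSO.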

[5] = biological target: Cellular tumor antigen p53 (Homo sapiens) (UniProt P04637); test: TOX21_p53_BLA_p5_ratio: Tox21 HCT-116 p53 Agonism Beta-lactamase Assay, Ratio, Phase 5 (AID 2283599)
Procedure, shortened: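 HCT-116 cells carrying a p53-inducible beta-lactamase reporter were seeded at 4000 cells/well and dosed after 5 h with compound in DMSO (217-fold dilution). After 16 h at 37C, CCF4-AM substrate was added for 2 h, and the 460/530 nm emission ratio was scored as gain-of-signal versus DMSO.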

[6] = TOX21_p53_BLA_p5_viability: Viability Assessment in the Tox21 HCT-116 p53 Agonism Beta-lactamase Assay, Phase 5 (AID 2283600)
Procedure, shortened: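 Here cell health was gauged by ATP levels in wells holding 4000 cells, each treated 16 h with DMSO-delivered compounds at 217-fold dilution; reduced luminescence marked toxicity.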

[7] = biological target: Cellular tumor antigen p53 (Homo sapiens) (UniProt P04637); test: TOX21_p53_BLA_p4_ratio: Tox21 HCT-116 p53 Agonism Beta-lactamase Assay, Ratio, Phase 4 (AID 2283601)
Procedure, shortened: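 HCT116 cells carrying an inducible beta-lactamase reporter were plated at 4000 cells/well, rested 5 h, then exposed to compounds in DMSO (217-fold dilution) for 16 h at 37C. CCF4-AM substrate was loaded 2 h at room temperature; 460/530 nm emission ratio scored gain-of-signal versus DMSO.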

Compound	outcome [1]	outcome [2]	outcome [3]	outcome [4]	outcome [5]	outcome [6]	outcome [7]	AC50 [1]	AC50 [2]	AC50 [3]	AC50 [4]	AC50 [5]	AC50 [6]	AC50 [7]
O=c1cccccc1O	inactive	inactive	inactive	inactive	inactive	inactive	inactive	–	–	–	–	–	–	–
C=C1c2cccc(O)c2C(O)=C2C(=O)[C@]3(O)C(O)=C(C(N)=O)C(=O)[C@@H](N(C)C)[C@@H]3[C@@H](O)[C@H]12	inactive	inactive	inactive	inactive	inactive	inactive	inactive	–	–	–	–	–	–	–
CCOc1cc(-c2nccc3cc(OC)c(OC)cc23)cc(OCC)c1OCC	inactive	inactive	inactive	inactive	inactive	inactive	inactive	–	–	–	–	–	–	–
CCCCCCCCSCC	inactive	inactive	inactive	inactive	inactive	inactive	inactive	–	–	–	–	–	–	–
C1CCC(C(CC2CCCCN2)C2CCCCC2)CC1 (stereo not drawn)	–	–	–	–	–	–	–	18.2 µM (active)	26.5 µM (active)	33.3 µM (active)	43.1 µM (active)	43.7 µM (active)	34 µM (active)	20.5 µM (active)
C[N+](C)(C)CC(O)CC(=O)[O-] (stereo not drawn)	inactive	inactive	inactive	inactive	inactive	inactive	inactive	–	–	–	–	–	–	–
CCOC(=O)Cn1cccc1-c1nc(-c2ccc(OC)cc2)c(-c2ccc(OC)cc2)s1	inactive	inactive	inactive	–	inactive	inactive	inactive	–	–	–	40.9 µM (active)	–	–	–
Cc1ncc([N+](=O)[O-])n1CC(C)O (stereo not drawn)	inactive	inactive	inactive	inactive	inactive	inactive	inactive	–	–	–	–	–	–	–
CCCCCCCCCCOc1cc2c(=O)c(C(=O)OCC)c[nH]c2cc1OCC	inactive	inactive	inactive	inactive	inactive	inactive	inactive	–	–	–	–	–	–	–
CC(C)C[C@H](NC(=O)[C@@H](COC(C)(C)C)NC(=O)[C@H](Cc1ccc(O)cc1)NC(=O)[C@H](CO)NC(=O)[C@H](Cc1c[nH]c2ccccc12)NC(=O)[C@H](Cc1cnc[nH]1)NC(=O)[C@@H]1CCC(=O)N1)C(=O)N[C@@H](CCCN=C(N)N)C(=O)N1CCC[C@H]1C(=O)NNC(N)=O	inactive	inactive	inactive	inactive	inactive	inactive	inactive	–	–	–	–	–	–	–
C=CC(=O)CCCCC	inactive	inactive	inactive	inactive	inactive	inactive	inactive	–	–	–	–	–	–	–
CCCCCCCCCCCCCCCC(=O)OCC(COC(=O)CCCCCCCCCCCCCCC)OC(=O)CCCCCCCCCCCCCCC	inactive	inactive	inactive	inactive	inactive	inactive	inactive	–	–	–	–	–	–	–
COc1ccc(C(=O)Nc2ccccc2)cc1[N+](=O)[O-]	inactive	inactive	inactive	inactive	inactive	inactive	inactive	–	–	–	–	–	–	–
CC(C)C[C@@H](NC(=O)[C@@H](O)[C@H](N)Cc1ccccc1)C(=O)O	inactive	inactive	inactive	inactive	inactive	inactive	inactive	–	–	–	–	–	–	–

From PubChem BioAssay (EPA / NIEHS)
